Screening data: PubChem BioAssay, National Center for Advancing Translational Sciences (NCATS)
Hits are enriched below; roughly 19% of the tested compounds scored in any of these assays.
uPA surface inh = cell surface uPA generation inhibition; cell surface uPA generation assay, qHTS; Potency, µM (series often up to 38.3 µM), for inactives: at the top dose activity change, negative = inhibition, most hits filed as inhibitors; hit rate 0.31% among 330,000; AID 540303; active means well fitted inhibition curve with a large enough effect; inconclusive means small, poorly fitted or top-dose-only effect; inactive means no such curve, though single readings can be large or run the other way; tested in mouse RAW 264.7 cells; further: potency means the concentration at half of the fitted maximal effect; nearly all actives have a fitted effect of over 55% in size
HT1080 IDH1KD tx = toxicity to HT-1080 IDH1 knockdown cells (counter line) | HT-1080 IDH1 knockdown viability, ATP luminescence, 48 h | Potency, µM (highest dose often 46.1 µM), for inactives: top-dose activity, negative = toxicity, actives largely listed as cytotoxic | hit rate 2% among 360,000 | AID 686971;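 further: potency means the concentration at half of the fitted maximal effect; 0% = DMSO wells and -100% = cell-free medium wells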
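Cytotoxicity counter-line: IDH1KD HT-1080, 48 h, CellTiter-Glo. Curves classed by r2, magnitude and activity.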
HT1080NT lethal = kills 2HG-producing HT-1080-NT fibrosarcoma cells; HT-1080-NT fibrosarcoma viability, CellTiter-Glo ATP luminescence, 48 h; Potency, µM (series often up to 46.1 µM), inactives show at the highest dose activity, negative = less viability, hits mostly cytotoxic; hit rate 1.6% among 360,000; AID 686970;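 further: NT is the 2HG producing partner of a matched IDH1 knockdown line; potency means the concentration at half of the fitted maximal effect; 0% = DMSO-treated cells and -100% = media-only wells without cells; nearly all actives have a fitted effect of over 55% in size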
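Viability of the 2HG-overproducing fibrosarcoma line after 48 hours of compound exposure at 37 degrees C was determined by luminescence with CellTiter-Glo, and concentration-effect curves were then fitted and categorized.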
DT40 TDP1 no CPT = qHTS for Inhibitors of human tyrosyl-DNA phosphodiesterase 1 (TDP1): qHTS in cells in absence of CPT | DT40 Tdp1-/- hTDP1 cells, no CPT, ATP luminescence, 48 h | Potency, µM (top dose mostly 46.2 µM), for the others: at the top dose activity change, negative = growth inhibition, usual class: inhibitors | hit rate 15% among 420,000; further: potency means the concentration at half of the fitted maximal effect; nearly all actives have a fitted effect of over 55% in size
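Camptothecin absent (DMSO only). Human TDP1-complemented DT40 knockout cells, 400 cells/well, 37 °C for minimum 48 hr; ATP measured via CellTiter-Glo, 30 min dark incubation, luminescence.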
TDP1 cell CPT = DT40-hTDP1 cell growth loss with CPT | AID 686979 | Potency, µM (titrated, usually from 46.2 µM), inactives show top-dose activity change, negative = growth inhibition, hits mostly inhibitors | hit rate 12% among 420,000 | chicken DT40 Tdp1-/-;hTDP1 cells + 20 nM CPT, ATP luminescence, 48 h; further: potency means the concentration at half of the fitted maximal effect; nearly all actives have a fitted effect of over 55% in size
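Chicken DT40 Tdp1-/- cells complemented with human TDP1, 400 cells/well, exposed to compounds plus 20 nM camptothecin for at least 48 h at 37 C; viability read as ATP content by CellTiter-Glo luminescence.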
IL1B secr inh = blocks inflammasome-driven IL-1 beta release; THP-1 LPS/ATP IL-1B secretion, AlphaLISA, 16 h; active compounds read low; activity change, % at 57.5 µM; hit rate 4.7% among 360,000; in the data active means activity change below about -50%; inconclusive means mostly about -30% to -49%
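Secreted IL-1B measured by AlphaLISA bead assay after 16 h compound exposure of THP-1 cells; compounds (final up to 57.5 uM) added 1 h before LPS (250 ng/mL) and ATP (1.25 mM) stimulation; lower signal means less secretion.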
Active calls of the source: *; u = inconclusive; x = no result shown; [ ] = dose if it differs, or a comment. Unless noted, the call rests on the fitted dose curve; in most records, active means well fitted curve in the direction sought with a large enough effect; inconclusive means small, poorly fitted or top-dose-only effect, or another doubt; inactive means no such curve, though single readings can be large; an effect the other way counts as inactive or inconclusive. Unless noted, on the % scale 0 is the no-effect control and ±100 the full control effect.

SMILES	uPA surface inh	HT1080 IDH1KD tx	HT1080NT lethal	DT40 TDP1 no CPT	TDP1 cell CPT	IL1B secr inh
CN(C)CC(C)(C)CNC(=S)Nc1ccc(S(=O)(=O)N2CCOCC2)cc1	2%	1%	0%	u	-12%	0
Cc1nc2ccc(Cl)cc2c(-c2ccccc2)c1C(=O)N(C)C	-6%	11%	0%	13%	-19%	1
CCN(CC)S(=O)(=O)c1ccc(/C=C/C(=O)OCC(=O)NCc2ccco2)cc1	-5%	4%	-7%	u	9.2µM*	-10
CCN(C(=O)c1cc2c(=O)n3cccc(C)c3nc2n1CCCOC)C1CCCCC1	-4%	-13%	-1%	16µM*	21µM*	-7
CC(=O)NC(CC(=O)N1CCN(C(C)=O)CC1)c1ccccc1 (stereo not drawn)	5%	9%	u	6%	-1%	3
COc1ccc(-c2ccc(CN3C(CC(C)C)C(=O)N(Cc4cn(CCC5OCCO5)nn4)CCS3(=O)=O)cc2)cc1OC (stereo not drawn)	x	12%	7%	16µM*	21µM*	20
COc1cccc(-c2nc(N3CCN(C)CC3)c3ccccc3n2)c1O	-13%	15µM*	-24%	16µM*	-110%	-98*
O=S(=O)(NC(=NC1CCCCC1)c1ccccc1F)c1ccccc1	1%	0%	1%	-11%	27%	-17
Cc1cc(OCc2nc(-c3ccncc3)no2)cc(C)c1Cl	-6%	-2%	4%	-8%	11%	-5
O=S(=O)(c1ccc(Cl)cc1)c1nc(-c2ccco2)oc1N1CCOCC1	-2%	3%	10%	-7%	-5%	1
COc1ccc(-c2ccc(SCC(=O)NC3CCCCC3)nn2)cc1OC	-15%	1%	-14%	u	-27%	-13
Cc1ccc(/C=N/Nc2ccc(C(=O)O)cc2)o1	1%	-11%	1%	-2%	-7%	38
O=C(CNC(=O)Cc1ccccc1)N=Nc1c(O)n(Cc2ccc3c(c2)OCO3)c2ccccc12	13%	-11%	-10%	-9%	u	u
COCCN(Cc1cc2cc(C)ccc2nc1Cl)C(=O)Nc1ccccc1OC	-1%	10%	9%	16µM*	16µM*	-5
CCOc1ccc(-c2cc(NC(=O)c3c(F)cccc3F)c(C(=O)O)s2)cc1	-3%	-18%	-7%	21µM*	-25%	-12
Cc1csc2c(N3CCN(C(=O)Nc4ccc(OC(F)(F)F)cc4)CC3)ncnc12	5%	u	u	18µM*	10µM*	-70*
CCCN(CCC)c1nc(N)nc(C#N)n1	x	x	x	18µM*	u	x
CCOC(=O)/C(=C/c1ccco1)NC(=O)c1ccc(Br)o1	-5%	4%	8%	-2%	11%	37
Cc1nn(Cc2ccccc2)c2c1C(c1ccncc1)C(C#N)=C(N)O2 (stereo not drawn)	8%	4%	2%	23µM*	21µM*	49
Cc1ccc(/C=C/C(=O)Nc2nc3ccccc3[nH]2)cc1	-1%	11%	13%	u	13µM*	-2
CCCn1c2ccc(C)cc2c2n[nH]c(=S)nc21	-7%	-11%	-11%	15µM*	u	0
COc1ccc(F)c(CN2CCOc3ccc(CN4CCC(Oc5cccnc5)CC4)cc3C2)c1	x	x	x	u	-7%[9.04 µM]	x
COc1ccc(NCc2nnc(SCc3ccc(Cl)cc3)n2-c2ccccc2)cc1	-4%	-25%	u	18µM*	u	-53*
c1cc2c(cc1C1CCCCC1)c1c3n2CCN=C3CCC1	4%	u	21µM*	u	u	u
